The target of this experiment is Glucose transporter (Leishmania mexicana) (UniProt O61059). Put plainly: ST_JUDE_LEISH: Cytotoxicity at 2uM final concentration against transgenic Leishmania Mexicana promastigotes LmGT2 that are glucose transport deficient and complemented with the L. Mexicana glucose transporter 2. Activity is measured by DNA content using SYBR green in vitro. The class given is functional.
Consider `CN1CCCC1CCNc1ncc2c(-c3ccc(NC(=O)Nc4cc(C(F)(F)F)ccc4F)c(F)c3)nn(C)c2n1` (stereo not given), for which the inhibition was -0.39%.

Regarding `O=C(N[C@H]1CCN(Cc2ccc(OC3CCN(Cc4ccccc4)CC3)c(Cl)c2)C1)c1ccc(Cl)c(Cl)c1`, the inhibition turned out to be 1.75%.

Consider `CC(CN(C)C)Oc1ccc2nc(-c3cccc(OCc4ccccc4)c3)[nH]c2c1C#N` (stereo not given), for which the inhibition was determined as 0.08%.

As to `CCCCCCCN1CC[C@@H](CCCc2ccnc3ccc(OCC4CCCNC4)cc23)[C@@H](CC)C1` (stereo not given in full), the inhibition was 1.43%.

In the case of `CCOc1ccc(-c2noc(-c3c[nH]c4ccccc4c3=O)n2)cc1`, the inhibition is 2.82%.

For `Cc1cc(Cl)c(S(=O)(=O)N2CCc3ccccc32)cc1OCC(=O)NC1CCCCC1`, the inhibition amounted to 2.14%.

For `CC(C)NC[C@@H](O)[C@H](Cc1ccccc1)NC(=O)c1cc2c3c(c1)c(C(C)C)cn3CCS(=O)(=O)N2C`, the inhibition was found to be 2.8%.

As for `O=C(Nc1cccc(C2=NCCCN2)c1)Nc1cccc(C2=NCCCN2)c1`, the inhibition amounted to 0.46%.

As to `Cc1nc(C)c(-c2ccc(Br)cc2)c(O)c1Br`, the inhibition is -2.85%.

On to `CCCN1CCC2(CC1)NC(C(=O)NCCC(C)C)Cc1c2[nH]c2cc(Cl)ccc12` (stereo not given), for which the inhibition was 2.82%.

`COc1ccc(CCn2c(C3CCCCC3)nc3oc4ccccc4c(=O)c3c2=O)cc1`: the inhibition is -0.12%.

For the molecule `COc1ccc2nccc([C@H](O)CN3CCC(NCc4cc(C)c5c(c4)OCCO5)CC3)c2n1`, the inhibition was -2.32%.

As to `O=C(Nc1cccc(C(F)(F)F)c1)c1cccc(S(=O)(=O)NC2CCN(CC3CCCCC3)C2)c1` (stereo not given), the inhibition was 2.99%.

Turning to `CN(C)CCOc1ccc(-c2cc(-c3ccc(Cl)c(O)c3)c(-c3ccnc(N)n3)o2)cc1`, the inhibition came to 3.05%.

As for `CC(=O)N(C)c1ccc(C(=O)Nc2cccc(-c3cccc(-c4nc5cccc(C)c5[nH]4)c3)c2)cc1`, the inhibition is 0.08%.

`CC1(C)CCC(C)(C)c2c1ccc(C1CCN(CCCCNC(=O)c3ccc(-c4ccc(C#N)cc4)cc3)CC1)c2OCC(N)=O`: the inhibition turned out to be 4.33%.

As to `CC(C)N1CCC(N(Cc2ccc(-c3ccc(Cl)cc3)cc2)C(=O)Cn2c(CCc3cccc(F)c3F)cc(=O)c3ccccc32)CC1`, the inhibition was determined as 1.92%.

With `CN(C)CCCOc1c(C(C)(C)C)cc(-c2cc(C(C)(C)C)c(OCCCN(C)C)c(C(C)(C)C)c2)cc1C(C)(C)C`, the inhibition is 3.12%.

For `CC(=NNC(=N)N)c1ccc2c(ccc3ccccc32)c1`, the inhibition turned out to be 0.58%.

Consider `Cc1cc(C)cc(OCC(O)CN(CCN2CCOCC2)C(=O)Nc2ccc(Br)cc2)c1` (stereo not given), for which the inhibition is 13.4%.

For the molecule `CC(=O)NCCNc1nccc(N2CCc3ncnc(Nc4ccc(OCc5ccccn5)c(Cl)c4)c3C2)n1`, the inhibition is 1.9%.

`CC(C)NCc1cccc(-c2ccc(NC(=O)c3ccc(F)cc3)cc2)c1`: the inhibition is -0.76%.

With `Cc1cc(NCCC(=O)NCCOc2ccccc2)nc(NCCOc2ccccc2)n1`, the inhibition stood at 0.08%.

For the molecule `COc1cc2c(cc1S(=O)(=O)c1ccc(NC(=O)c3cc4ccccc4s3)cc1)CCN(C)CC2`, the inhibition came out at 1.94%.

In the case of `CN1CCC(NCc2ccc(-c3cccc(S(=O)(=O)NCc4ccccc4)c3)cc2)CC1`, the inhibition was -1.01%.

With `Cc1cc(F)ccc1[C@H]1CNCCN1C(=O)N(C)[C@@H](C)c1cc(C(F)(F)F)cc(C(F)(F)F)c1`, the inhibition was -2.72%.

With `CNCCNCc1ccc(-c2ccc(-c3nc4cc(C(F)(F)F)ccc4[nH]3)s2)cc1`, the inhibition came to 0.73%.

As for `CCc1cn2c3c(cc(C(=O)N[C@@H](Cc4ccccc4)[C@H](O)CNC4CCC4)cc13)N(C)S(=O)(=O)CC2`, the inhibition came out at 1.83%.

For `CCOc1cc(C)ccc1C1CCN(CCN2CCC(CNC(=O)c3ccc(-c4ccc(C(F)(F)F)cc4)cc3)CC2)CC1`, the inhibition was found to be 1.5%.

As to `CN1C(C)(C)CC(NC(=O)c2ccc(-c3cc4cc(Cl)c(Cl)cc4[nH]3)o2)CC1(C)C`, the inhibition was 6.1%.

With `COc1ccc2ncc(F)c(CCN3CCC(NCc4cc5c(cn4)OCCS5)CC3)c2c1`, the inhibition turned out to be 80.3%.

For the molecule `COc1ccc2nccc([C@@H](O)CN3CCC(NCc4nc5c(C#N)cccc5[nH]4)CC3)c2c1`, the inhibition came out at 3.84%.

Turning to `CCCCCN1CCCCC(NS(=O)(=O)c2ccc(C(=O)Nc3ccc(C(F)(F)F)cc3)cc2)C1` (stereo not given), the inhibition is -1.53%.

With `COc1cc(OC)nc(C(Sc2ccc(NC(=O)c3cccs3)cc2)c2ccccc2)n1` (stereo not given), the inhibition worked out at 0.29%.

As to `O=C(Nc1ccc(C(=O)OCC(c2ccccc2)c2ccccc2)cc1)N[C@@H](Cc1ccc(O)cc1)C(=O)NC1CCN(Cc2ccc(O)cc2)C1` (stereo not given in full), the inhibition is -3.39%.

Take `Cc1[nH]c(CNCCCNc2cc(=O)c3ccccc3[nH]2)c(Br)c1Br`: the inhibition is -0.49%.

For the molecule `CC(C)Nc1nc(NCCc2c[nH]cn2)nc(Nc2ccc(Oc3ccccc3)cc2)n1`, the inhibition is -1.98%.

As to `O=C(NCc1cccs1)[C@H](Cc1ccccc1)Nc1ccnc(NCC2CCCCC2)n1`, the inhibition is 10.6%.

As to `COc1ccc2ncc(Cl)c([C@@H](O)CN3CCC(NCc4cc5c(cn4)OCCO5)CC3)c2c1`, the inhibition amounted to 1.19%.

Regarding `Cc1cccc2nc(-c3ccc(-c4cccc(NC(=O)Nc5ccc(F)c(F)c5F)c4)cc3)[nH]c12`, the inhibition was found to be 0.59%.

Usually inhibition stands for the change of the read-out against control, counted positive when it falls.

(Values after ChEMBL document CHEMBL3433997, “St. Jude Leishmania screening dataset” (2016).)
